# Measured values: article PMC7862700, “An all-to-all approach to the identification of sequence-specific readers for epigenetic DNA modifications on cytosine”
# Key:
# Assay in all cases: DAPPL (digital affinity profiling via proximity ligation, sequencing); 10 mM Tris-HCl pH 7.5, 50 mM NaCl, 1 mM DTT, 4% glycerol, room temperature, 30 min; GST-TFs on glutathione beads, 16-mer random dsDNA library, 0.1% formaldehyde crosslink after washing; high values mean tight binding
# [1] = target: T1, FLI1 (Homo sapiens, UniProt Q01543 1-452); details: protein: recombinant; tags: N-terminal GST; dsDNA, one strand shown
# T1 sequence: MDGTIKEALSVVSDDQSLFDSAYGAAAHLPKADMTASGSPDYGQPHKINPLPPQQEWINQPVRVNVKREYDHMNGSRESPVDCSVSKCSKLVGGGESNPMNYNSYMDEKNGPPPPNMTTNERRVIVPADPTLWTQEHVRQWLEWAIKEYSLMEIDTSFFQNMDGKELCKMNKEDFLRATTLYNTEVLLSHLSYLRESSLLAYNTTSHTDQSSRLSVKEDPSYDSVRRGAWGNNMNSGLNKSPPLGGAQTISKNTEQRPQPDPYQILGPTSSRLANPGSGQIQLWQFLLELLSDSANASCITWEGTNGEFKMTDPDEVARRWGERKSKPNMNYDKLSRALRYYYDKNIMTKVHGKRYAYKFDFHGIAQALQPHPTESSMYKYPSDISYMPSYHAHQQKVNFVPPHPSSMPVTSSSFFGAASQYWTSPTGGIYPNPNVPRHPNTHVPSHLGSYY
# How it was run: (§1)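 GST fusions of human transcription factors were expressed in yeast and captured with glutathione beads. Once given DNA barcodes and pooled alongside a tag-only sample, they were incubated for 30 min at room temperature with 200 nmole of a random double-stranded 16-mer DNA library in Tris/NaCl/DTT/glycerol buffer, then washed, crosslinked (0.1% formaldehyde), proximity-ligated, PCR-amplified and sequenced on an Illumina NextSeq500. The binding signal of each hexamer is its read frequency for a factor divided by its frequency for the tag-only sample.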
# [2] = target: T2, ELK1 (Homo sapiens, UniProt P19419 1-428); details: protein: recombinant; tags: N-terminal GST; dsDNA, one strand shown
# T2 sequence: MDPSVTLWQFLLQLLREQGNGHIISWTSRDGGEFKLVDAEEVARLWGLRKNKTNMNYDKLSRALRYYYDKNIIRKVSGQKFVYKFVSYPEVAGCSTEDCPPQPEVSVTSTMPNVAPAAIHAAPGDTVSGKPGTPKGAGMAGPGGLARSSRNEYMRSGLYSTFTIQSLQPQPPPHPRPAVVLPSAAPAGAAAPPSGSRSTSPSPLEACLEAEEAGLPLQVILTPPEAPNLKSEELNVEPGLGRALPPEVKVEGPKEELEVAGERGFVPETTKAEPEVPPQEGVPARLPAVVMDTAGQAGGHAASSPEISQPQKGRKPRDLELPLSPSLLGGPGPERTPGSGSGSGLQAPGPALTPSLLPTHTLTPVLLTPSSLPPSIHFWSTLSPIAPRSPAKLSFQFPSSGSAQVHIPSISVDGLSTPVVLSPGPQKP
# How it was run: as §1
# [3] = target: T3, GABPA (Homo sapiens, UniProt Q06546 1-454); details: protein: recombinant; tags: N-terminal GST; dsDNA, one strand shown
# T3 sequence: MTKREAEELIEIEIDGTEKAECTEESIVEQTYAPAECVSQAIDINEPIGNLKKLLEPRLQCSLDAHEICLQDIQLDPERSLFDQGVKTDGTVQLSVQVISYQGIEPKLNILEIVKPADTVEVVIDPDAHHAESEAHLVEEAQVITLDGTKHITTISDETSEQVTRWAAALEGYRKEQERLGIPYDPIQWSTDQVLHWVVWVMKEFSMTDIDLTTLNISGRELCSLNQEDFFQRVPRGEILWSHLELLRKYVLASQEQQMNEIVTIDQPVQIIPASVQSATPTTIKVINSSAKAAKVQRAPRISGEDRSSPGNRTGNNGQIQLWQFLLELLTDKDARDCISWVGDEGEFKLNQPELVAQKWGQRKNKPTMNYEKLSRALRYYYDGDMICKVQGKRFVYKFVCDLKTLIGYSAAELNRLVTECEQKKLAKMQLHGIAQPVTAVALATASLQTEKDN
# How it was run: as §1
# [4] = target: T4, ERG (Homo sapiens, UniProt P11308 1-479); details: protein: recombinant; tags: N-terminal GST; dsDNA, one strand shown
# T4 sequence: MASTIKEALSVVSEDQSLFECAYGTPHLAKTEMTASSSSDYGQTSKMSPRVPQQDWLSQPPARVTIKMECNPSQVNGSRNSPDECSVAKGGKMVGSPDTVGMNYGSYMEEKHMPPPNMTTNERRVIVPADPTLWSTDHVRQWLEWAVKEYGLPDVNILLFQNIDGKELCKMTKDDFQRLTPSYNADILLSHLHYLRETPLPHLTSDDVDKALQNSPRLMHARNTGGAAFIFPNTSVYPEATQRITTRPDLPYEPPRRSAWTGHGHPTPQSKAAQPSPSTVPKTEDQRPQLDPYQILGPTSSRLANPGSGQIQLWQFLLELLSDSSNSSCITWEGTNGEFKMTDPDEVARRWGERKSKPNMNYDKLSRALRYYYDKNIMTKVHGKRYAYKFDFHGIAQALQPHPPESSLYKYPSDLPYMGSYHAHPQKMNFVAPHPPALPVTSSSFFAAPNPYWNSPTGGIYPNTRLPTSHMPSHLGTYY
# How it was run: as §1
# [5] = target: ELF1 (Homo sapiens, UniProt P32519 1-619); details: protein: recombinant; tags: N-terminal GST; dsDNA, one strand shown
# How it was run: as §1
# [6] = target: T5, EHF (Homo sapiens, UniProt Q9NZC4 1-300); details: protein: recombinant; tags: N-terminal GST; dsDNA, one strand shown
# T5 sequence: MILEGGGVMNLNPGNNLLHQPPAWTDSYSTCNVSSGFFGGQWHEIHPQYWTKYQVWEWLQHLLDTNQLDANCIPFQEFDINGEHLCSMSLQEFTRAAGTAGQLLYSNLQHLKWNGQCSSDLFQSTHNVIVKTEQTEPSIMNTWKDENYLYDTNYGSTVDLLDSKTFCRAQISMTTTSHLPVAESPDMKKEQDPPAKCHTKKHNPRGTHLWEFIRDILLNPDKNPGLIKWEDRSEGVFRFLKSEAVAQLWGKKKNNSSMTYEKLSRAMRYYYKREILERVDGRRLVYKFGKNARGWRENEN
# How it was run: as §1
# [7] = target: SPI1 (Homo sapiens, UniProt P17947 1-270); details: protein: recombinant; tags: N-terminal GST; dsDNA, one strand shown
# How it was run: as §1
# [8] = target: SPIB (Homo sapiens, UniProt Q01892 1-262); details: protein: recombinant; tags: N-terminal GST; dsDNA, one strand shown
# How it was run: as §1
# [9] = target: T6, ELK3 (Homo sapiens, UniProt P41970 1-407); details: protein: recombinant; tags: N-terminal GST; dsDNA, one strand shown
# T6 sequence: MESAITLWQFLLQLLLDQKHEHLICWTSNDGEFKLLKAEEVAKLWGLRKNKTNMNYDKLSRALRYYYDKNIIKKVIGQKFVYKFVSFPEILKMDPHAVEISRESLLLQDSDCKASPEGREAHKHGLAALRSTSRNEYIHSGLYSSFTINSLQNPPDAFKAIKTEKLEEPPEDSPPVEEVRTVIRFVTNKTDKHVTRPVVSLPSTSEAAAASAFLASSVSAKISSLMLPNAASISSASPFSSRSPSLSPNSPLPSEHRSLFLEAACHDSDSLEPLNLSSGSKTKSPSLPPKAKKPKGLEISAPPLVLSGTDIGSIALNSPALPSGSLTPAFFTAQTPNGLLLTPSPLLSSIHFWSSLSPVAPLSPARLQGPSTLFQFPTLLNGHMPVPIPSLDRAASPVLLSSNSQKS
# How it was run: as §1
# [10] = target: T7, FEV (Homo sapiens, UniProt Q99581 1-238); details: protein: recombinant; tags: N-terminal GST; dsDNA, one strand shown
# T7 sequence: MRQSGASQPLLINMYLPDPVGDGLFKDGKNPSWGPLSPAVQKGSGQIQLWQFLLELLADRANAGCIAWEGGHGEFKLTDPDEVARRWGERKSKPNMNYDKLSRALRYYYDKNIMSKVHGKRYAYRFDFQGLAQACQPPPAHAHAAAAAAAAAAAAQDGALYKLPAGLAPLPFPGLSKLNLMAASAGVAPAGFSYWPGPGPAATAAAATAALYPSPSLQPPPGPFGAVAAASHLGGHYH
# How it was run: as §1
# [11] = target: ETV5 (Homo sapiens, UniProt P41161 1-510); details: protein: recombinant; tags: N-terminal GST; dsDNA, one strand shown
# How it was run: as §1
# [12] = target: HSF1 (Homo sapiens, UniProt Q00613 1-529); details: protein: recombinant; tags: N-terminal GST; chain copies: 3; dsDNA, one strand shown
# How it was run: as §1
# [13] = target: T8, SPIC (Homo sapiens, UniProt Q8N5J4 1-248); details: protein: recombinant; tags: N-terminal GST; dsDNA, one strand shown
# T8 sequence: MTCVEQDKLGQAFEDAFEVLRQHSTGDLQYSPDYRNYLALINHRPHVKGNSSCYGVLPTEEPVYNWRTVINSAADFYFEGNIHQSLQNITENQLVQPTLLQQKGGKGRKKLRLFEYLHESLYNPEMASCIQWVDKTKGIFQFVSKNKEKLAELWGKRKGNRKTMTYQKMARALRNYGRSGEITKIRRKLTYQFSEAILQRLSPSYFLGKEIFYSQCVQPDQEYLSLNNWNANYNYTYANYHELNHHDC
# How it was run: as §1
# [14] = target: ELF4 (Homo sapiens, UniProt Q99607 1-663); details: protein: recombinant; tags: N-terminal GST; dsDNA, one strand shown
# How it was run: as §1
# [15] = target: T9, ELK4 (Homo sapiens, UniProt P28324-2 1-405); details: protein: recombinant; tags: N-terminal GST; dsDNA, one strand shown
# T9 sequence: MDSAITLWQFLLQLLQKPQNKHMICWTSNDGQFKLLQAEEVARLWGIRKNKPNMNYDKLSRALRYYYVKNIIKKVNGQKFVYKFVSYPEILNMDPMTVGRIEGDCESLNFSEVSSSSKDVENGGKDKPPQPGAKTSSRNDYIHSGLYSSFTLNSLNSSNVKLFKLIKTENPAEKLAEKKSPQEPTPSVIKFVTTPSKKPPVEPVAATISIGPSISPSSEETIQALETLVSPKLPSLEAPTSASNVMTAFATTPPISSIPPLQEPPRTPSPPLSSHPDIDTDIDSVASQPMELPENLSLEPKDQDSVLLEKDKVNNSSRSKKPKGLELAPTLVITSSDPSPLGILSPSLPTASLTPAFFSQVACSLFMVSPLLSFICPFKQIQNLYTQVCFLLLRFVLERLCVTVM
# How it was run: as §1
# [16] = target: T10, ETV2 (Homo sapiens, UniProt O00321 1-342); details: protein: recombinant; tags: N-terminal GST; dsDNA, one strand shown
# T10 sequence: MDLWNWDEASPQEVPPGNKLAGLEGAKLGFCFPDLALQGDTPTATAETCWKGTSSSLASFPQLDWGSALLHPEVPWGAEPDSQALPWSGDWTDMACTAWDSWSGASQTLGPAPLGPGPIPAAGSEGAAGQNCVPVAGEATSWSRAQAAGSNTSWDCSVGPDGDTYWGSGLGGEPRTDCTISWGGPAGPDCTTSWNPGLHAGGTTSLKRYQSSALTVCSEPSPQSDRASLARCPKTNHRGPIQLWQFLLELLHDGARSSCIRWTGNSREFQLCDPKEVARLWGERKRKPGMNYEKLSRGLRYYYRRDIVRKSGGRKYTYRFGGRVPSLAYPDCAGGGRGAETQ
# How it was run: as §1
# [17] = target: T11, ELF3 (Homo sapiens, UniProt P78545 1-371); details: protein: recombinant; tags: N-terminal GST; dsDNA, one strand shown
# T11 sequence: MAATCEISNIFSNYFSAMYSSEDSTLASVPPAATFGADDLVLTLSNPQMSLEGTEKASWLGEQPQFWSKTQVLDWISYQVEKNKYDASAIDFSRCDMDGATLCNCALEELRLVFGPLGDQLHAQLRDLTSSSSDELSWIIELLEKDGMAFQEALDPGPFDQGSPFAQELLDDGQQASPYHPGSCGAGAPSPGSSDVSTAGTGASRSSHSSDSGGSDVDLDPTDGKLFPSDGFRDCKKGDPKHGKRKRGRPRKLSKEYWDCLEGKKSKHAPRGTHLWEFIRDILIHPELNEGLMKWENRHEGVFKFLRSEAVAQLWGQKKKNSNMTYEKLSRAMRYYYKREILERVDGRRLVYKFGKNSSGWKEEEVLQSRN
# How it was run: as §1
# [18] = target: CRX (Homo sapiens, UniProt O43186 1-299); details: protein: recombinant; tags: N-terminal GST; dsDNA, one strand shown
# How it was run: as §1
# [19] = target: ETV1 (Homo sapiens, UniProt P50549 1-477); details: protein: recombinant; tags: N-terminal GST; dsDNA, one strand shown
# How it was run: as §1
# Sequence of ELF1 (P32519 whole entry): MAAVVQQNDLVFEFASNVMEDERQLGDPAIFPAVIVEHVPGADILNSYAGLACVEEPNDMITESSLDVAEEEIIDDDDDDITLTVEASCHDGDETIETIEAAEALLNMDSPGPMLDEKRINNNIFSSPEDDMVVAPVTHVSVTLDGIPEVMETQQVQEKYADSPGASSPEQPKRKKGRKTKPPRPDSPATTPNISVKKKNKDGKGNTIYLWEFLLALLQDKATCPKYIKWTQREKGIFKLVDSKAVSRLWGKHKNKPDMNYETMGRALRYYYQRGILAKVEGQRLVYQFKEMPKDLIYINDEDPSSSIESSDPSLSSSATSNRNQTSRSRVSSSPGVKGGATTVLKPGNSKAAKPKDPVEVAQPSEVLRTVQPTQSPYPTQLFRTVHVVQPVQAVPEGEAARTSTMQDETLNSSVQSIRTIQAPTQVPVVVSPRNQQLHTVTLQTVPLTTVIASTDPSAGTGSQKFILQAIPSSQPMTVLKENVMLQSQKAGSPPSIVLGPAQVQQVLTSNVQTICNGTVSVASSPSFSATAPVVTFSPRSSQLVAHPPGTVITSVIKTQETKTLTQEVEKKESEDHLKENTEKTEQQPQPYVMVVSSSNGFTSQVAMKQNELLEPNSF
# Sequence of HSF1 (Q00613 whole entry): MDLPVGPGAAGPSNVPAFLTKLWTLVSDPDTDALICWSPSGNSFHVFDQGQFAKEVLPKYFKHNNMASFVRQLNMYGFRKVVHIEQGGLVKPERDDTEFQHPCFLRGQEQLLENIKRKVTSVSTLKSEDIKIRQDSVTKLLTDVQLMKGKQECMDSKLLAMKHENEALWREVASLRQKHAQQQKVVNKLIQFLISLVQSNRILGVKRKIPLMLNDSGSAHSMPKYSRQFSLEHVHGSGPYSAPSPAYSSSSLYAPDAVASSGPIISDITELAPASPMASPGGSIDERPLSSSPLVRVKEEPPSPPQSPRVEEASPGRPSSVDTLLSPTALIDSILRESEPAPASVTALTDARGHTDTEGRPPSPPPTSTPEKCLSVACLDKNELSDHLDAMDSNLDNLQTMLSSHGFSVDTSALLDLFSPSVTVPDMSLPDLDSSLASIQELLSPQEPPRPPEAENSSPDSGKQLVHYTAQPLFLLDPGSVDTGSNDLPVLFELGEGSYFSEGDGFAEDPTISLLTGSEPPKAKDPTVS
# Sequence of ETV1 (P50549 whole entry): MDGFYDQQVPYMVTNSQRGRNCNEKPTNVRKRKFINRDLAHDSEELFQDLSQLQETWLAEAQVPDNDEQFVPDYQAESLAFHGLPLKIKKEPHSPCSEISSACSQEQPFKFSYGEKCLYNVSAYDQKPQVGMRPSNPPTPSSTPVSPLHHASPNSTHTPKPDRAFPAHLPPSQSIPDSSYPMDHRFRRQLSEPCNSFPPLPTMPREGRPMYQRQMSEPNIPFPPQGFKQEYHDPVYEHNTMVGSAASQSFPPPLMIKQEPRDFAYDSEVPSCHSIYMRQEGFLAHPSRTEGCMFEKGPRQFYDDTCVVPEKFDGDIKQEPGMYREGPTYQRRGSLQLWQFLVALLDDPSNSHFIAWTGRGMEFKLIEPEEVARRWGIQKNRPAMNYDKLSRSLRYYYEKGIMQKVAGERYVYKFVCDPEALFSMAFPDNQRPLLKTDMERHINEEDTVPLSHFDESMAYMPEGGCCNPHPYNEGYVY
# Sequence of ELF4 (Q99607 whole entry): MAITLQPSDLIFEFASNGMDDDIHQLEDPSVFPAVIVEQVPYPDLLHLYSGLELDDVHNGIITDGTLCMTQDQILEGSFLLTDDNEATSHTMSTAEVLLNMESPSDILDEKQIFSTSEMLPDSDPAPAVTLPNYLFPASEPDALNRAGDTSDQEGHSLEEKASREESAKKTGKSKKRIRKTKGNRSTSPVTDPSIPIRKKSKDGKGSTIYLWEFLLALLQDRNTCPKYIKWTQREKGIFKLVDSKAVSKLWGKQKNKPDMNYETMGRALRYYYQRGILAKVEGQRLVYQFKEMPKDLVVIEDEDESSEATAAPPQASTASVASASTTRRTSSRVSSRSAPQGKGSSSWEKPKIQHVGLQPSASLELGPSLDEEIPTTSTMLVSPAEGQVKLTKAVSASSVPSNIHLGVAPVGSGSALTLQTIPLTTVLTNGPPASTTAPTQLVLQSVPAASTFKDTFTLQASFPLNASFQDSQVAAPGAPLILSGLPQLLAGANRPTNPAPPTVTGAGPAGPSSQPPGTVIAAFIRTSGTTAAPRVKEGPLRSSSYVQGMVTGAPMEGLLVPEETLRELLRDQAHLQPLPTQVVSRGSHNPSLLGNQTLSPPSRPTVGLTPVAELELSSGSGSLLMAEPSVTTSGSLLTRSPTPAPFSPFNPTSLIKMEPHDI
# Sequence of SPIB (Q01892 whole entry): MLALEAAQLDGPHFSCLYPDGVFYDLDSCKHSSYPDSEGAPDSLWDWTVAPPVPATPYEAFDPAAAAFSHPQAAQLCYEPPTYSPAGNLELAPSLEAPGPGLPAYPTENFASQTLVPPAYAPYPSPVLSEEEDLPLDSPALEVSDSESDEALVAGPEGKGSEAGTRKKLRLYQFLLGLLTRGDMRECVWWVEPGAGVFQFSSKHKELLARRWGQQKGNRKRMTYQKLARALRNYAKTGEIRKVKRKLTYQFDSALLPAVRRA
# Sequence of CRX (O43186 whole entry): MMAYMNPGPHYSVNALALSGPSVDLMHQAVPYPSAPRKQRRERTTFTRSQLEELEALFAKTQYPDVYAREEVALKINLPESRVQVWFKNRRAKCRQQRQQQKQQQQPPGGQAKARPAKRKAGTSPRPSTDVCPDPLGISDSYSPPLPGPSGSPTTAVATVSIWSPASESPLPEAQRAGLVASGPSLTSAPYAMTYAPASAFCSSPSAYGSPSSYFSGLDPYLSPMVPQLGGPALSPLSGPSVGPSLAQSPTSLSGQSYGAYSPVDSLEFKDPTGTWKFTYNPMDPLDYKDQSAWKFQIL
# Sequence of ETV5 (P41161 whole entry): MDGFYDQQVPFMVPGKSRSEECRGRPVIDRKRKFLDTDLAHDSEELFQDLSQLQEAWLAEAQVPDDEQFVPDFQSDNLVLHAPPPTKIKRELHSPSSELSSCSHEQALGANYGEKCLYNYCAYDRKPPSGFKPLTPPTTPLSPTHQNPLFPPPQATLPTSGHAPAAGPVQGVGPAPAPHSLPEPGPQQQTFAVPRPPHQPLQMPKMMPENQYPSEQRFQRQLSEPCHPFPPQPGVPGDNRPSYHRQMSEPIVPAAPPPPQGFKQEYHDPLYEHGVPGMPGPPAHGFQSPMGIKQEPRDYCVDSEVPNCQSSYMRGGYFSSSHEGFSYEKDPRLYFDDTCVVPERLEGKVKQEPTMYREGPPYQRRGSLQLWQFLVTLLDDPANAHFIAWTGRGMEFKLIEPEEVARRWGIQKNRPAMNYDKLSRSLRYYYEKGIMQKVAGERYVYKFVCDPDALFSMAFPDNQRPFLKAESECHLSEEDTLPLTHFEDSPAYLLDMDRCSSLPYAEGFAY
sequence,measurement,setting,value
TGGGAT,binding signal,[1],"1.12 fold enrichment (6-mer frequency, TF over GST control)"
same,binding signal,[2],"1.17 fold enrichment (6-mer frequency, TF over GST control)"
same,binding signal,[3],"1.3 fold enrichment (6-mer frequency, TF over GST control)"
same,binding signal,[4],"1.13 fold enrichment (6-mer frequency, TF over GST control)"
same,binding signal,[5],"1.25 fold enrichment (6-mer frequency, TF over GST control)"
same,binding signal,[6],"1.25 fold enrichment (6-mer frequency, TF over GST control)"
same,binding signal,[7],"1.29 fold enrichment (6-mer frequency, TF over GST control)"
same,binding signal,[8],"1.24 fold enrichment (6-mer frequency, TF over GST control)"
same,binding signal,[9],"1.17 fold enrichment (6-mer frequency, TF over GST control)"
same,binding signal,[10],"1.18 fold enrichment (6-mer frequency, TF over GST control)"
same,binding signal,[11],"1.19 fold enrichment (6-mer frequency, TF over GST control)"
same,binding signal,[12],"1.47 fold enrichment (6-mer frequency, TF over GST control)"
same,binding signal,[13],"1.17 fold enrichment (6-mer frequency, TF over GST control)"
same,binding signal,[14],"1.2 fold enrichment (6-mer frequency, TF over GST control)"
same,binding signal,[15],"1.39 fold enrichment (6-mer frequency, TF over GST control)"
same,binding signal,[16],"1.14 fold enrichment (6-mer frequency, TF over GST control)"
same,binding signal,[17],"1.12 fold enrichment (6-mer frequency, TF over GST control)"
same,binding signal,[18],"1.9 fold enrichment (6-mer frequency, TF over GST control)"
same,binding signal,[19],"1.25 fold enrichment (6-mer frequency, TF over GST control)"
